Among all 320,000 compounds or so, about 2,100 (0.66%) were called active.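 The calls were made as follows: active = inhibition above the mean inhibition of all tested compounds plus 3 SD, set per campaign (cut at about 40% in these data); inactive = the rest.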 The entries come from a sample that favours actives as a whole.
target: Induced myeloid leukemia cell differentiation protein Mcl-1 (Homo sapiens) (UniProt Q07820); assay: MCL1-BIM peptide interaction disruptors – biochemical, fluorescence polarization, primary screen (AID 2057); conditions: GST-MCL1 / FITC-Bim-BH3 fluorescence polarization; at 10.9 µM; stronger effect = higher value;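 also: 0% = DMSO wells and 100% = unlabeled Bim-BH3 peptide control; higher means more loss of mP so more displacement of Bim peptide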
Sequence (Q07820 whole entry, looked up): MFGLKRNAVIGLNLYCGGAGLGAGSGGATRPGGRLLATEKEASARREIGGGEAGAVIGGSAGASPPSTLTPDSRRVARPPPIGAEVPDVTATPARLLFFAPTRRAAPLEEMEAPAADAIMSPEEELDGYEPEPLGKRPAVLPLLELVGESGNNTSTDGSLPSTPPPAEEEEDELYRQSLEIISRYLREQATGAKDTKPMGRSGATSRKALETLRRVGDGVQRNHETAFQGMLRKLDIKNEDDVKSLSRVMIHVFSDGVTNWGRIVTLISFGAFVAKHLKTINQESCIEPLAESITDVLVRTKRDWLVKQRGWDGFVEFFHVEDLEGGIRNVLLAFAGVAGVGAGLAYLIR

inhibition, active:
Cc1ccc(S(=O)(=O)C(C#N)c2nc3ccccc3nc2N2CCCC2)cc1C (stereo not drawn) 75.8%, COc1ccc2[nH]c(C)c(CCN(Cc3cccs3)C(=S)Nc3ccccc3OC)c2c1 65.3%, O=C(COC(=O)c1ccccc1C(=O)N1CCN(c2ccccc2)CC1)NCc1ccccc1 51.8%, Cc1ccnc(NC(=O)c2ccoc2C)c1 42.1%, Cc1c(CC(=O)N2CCN(C(=O)C3COc4ccccc4O3)CC2)c(=O)oc2c(O)c(O)ccc12 (stereo not drawn) 57.5%, CC/C(C)=N/Nc1nc2sc3c(c2c(=O)[nH]1)CC(C)(C)OC3 85%, Cc1ccc(-c2nc(SCC(=O)Nc3ccccc3OC(F)F)c3c(C)c(C(=O)O)sc3n2)cc1 54.1%, O=[N+]([O-])c1cc(Cl)cc(/C=N/NC(=S)Nc2cc(S(=O)(=O)N3CCOCC3)ccc2Cl)c1O 52.5%, COC(=O)c1cc(OCC(=O)NC2CCCc3ccccc32)cc(C(=O)OC)c1 (stereo not drawn) 40.6%, Nc1cc(N2CCCCCC2)c2nonc2c1[N+](=O)[O-] 48%, O=C(CCn1c(SCC(=O)c2ccccc2)nc2ccccc2c1=O)NCc1ccc(F)cc1 41.6%, COc1ccc(N2CC(C(=O)NCCN3C(=O)S/C(=C\c4cccnc4)C3=O)CC2=O)c(OC)c1 (stereo not drawn) 166%, Cc1ccc(NC(=O)c2cc(-c3ccc(C)o3)nc3ccccc23)nc1 56.2%, COc1ccc(-c2nc(CS(=O)CC(=O)NCc3ccccn3)c(C)o2)cc1 (stereo not drawn) 111%, CC[C@]1(O)C[C@@H]2CN(CCc3c([nH]c4ccccc34)[C@@](C(=O)OC)(c3cc4c(cc3OC)N(C)[C@H]3[C@@](O)(C(=O)OC)[C@H](OC(C)=O)[C@]5(CC)C=CCN6CC[C@]43[C@@H]65)C2)C1 119%, O=C(O)c1ccccc1N=N/C(=N/Nc1cc(S(=O)(=O)O)ccc1O)c1ccccc1 62%

inhibition, inactive:
CCOC(=O)c1cc(C#N)c(N2CCCCC2)nc1-c1ccccc1 2.02%, COc1ccc(CN2CC(C(=O)NC3CCCCC3)CC2=O)cc1 (stereo not drawn) 1.62%, O=C(c1ccc(OC2CCN(C(=O)c3cccnc3)CC2)cc1)N1CCCCCC1 1.48%, Cc1c(-c2ccccc2)nc(N)c(C#N)c1-c1cccs1 4.53%, COc1ccc(Cl)cc1C(=O)OCC(=O)NCc1cccs1 -2.56%, CC(=O)Nc1ccc(S(=O)(=O)NC2Cc3ccccc3C2)cc1 1.26%, COc1ccccc1N1CCN(C(=O)c2cc(=O)c3cc(C)cc(C)c3o2)CC1 0.82%, CCCC1=Nc2cc(C(=O)NCc3ccco3)ccc2Sc2ccccc21 -1.97%, CN(C)[C@@H]1C(=O)C(C(N)=O)=C(O)[C@@]2(O)C(=O)C3=C(O)c4c(O)ccc(Cl)c4[C@@H](O)[C@H]3C[C@@H]12 31.5%, CCC(C)[C@H]1COCCS(=O)(=O)N1Cc1ccc(C)cc1 (stereo partly drawn) -11.6%, CC(=O)Nc1ccc(Nc2cc(C)nc(Nc3ccc(NC(C)=O)cc3)n2)cc1 -11.2%, CCC(=O)c1ccc(OCC(=O)Nc2ccc(N3CCCCC3)cc2)cc1 0.81%, CC1CC(=O)N(CC(=O)Nc2cccc(Cl)c2)c2ccccc2S1(=O)=O (stereo not drawn) -4.67%, CCOC(=O)c1ccc[n+](CC(=O)Nc2ccccc2OC(F)F)c1 -5.72%, CC(CC(=O)N1CCN(c2ccccc2)CC1)S(=O)(=O)c1ccc2c(c1)NC(=O)CS2 (stereo not drawn) -2.69%, Cc1oc2c(c1C(=O)N1CCOCC1)C(=O)c1ccccc1C2=O -4.11%, COc1ccc(NS(=O)(=O)c2ccc(F)cc2F)cn1 8.27%, CSc1ccccc1C(=O)OCC(=O)N1CCN(C(C)=O)CC1 1.83%, CCC1CCCCN1C(=S)Nc1ccc(SC(F)F)cc1 (stereo not drawn) 7.19%, O=C(CCS(=O)(=O)c1ccccc1)NC1CCCC1 -0.76%, COc1ccc(/C(N)=N/OC(=O)CCCc2ccccc2)cc1 -1.09%, O=C(CSc1ccccc1)Nc1cccc(S(=O)(=O)N2CCCCC2)c1 -3.17%, C=CCc1ccccc1OCC(=O)N/N=C/c1ccccc1OCC -1.1%, CCc1c(-c2ccccc2)nc(N)c(C#N)c1-c1cccs1 11.5%, Oc1cc2c(cc1O)CN(C(=S)NCCc1ccc(Cl)cc1)CCC2 34.4%, CC1(C)NC(=O)N(CC(=O)Nc2cc(C(F)(F)F)cc(C(F)(F)F)c2)C1=O -2.94%, O=C(CNC(=O)Cc1ccccc1)N=Nc1c(O)[nH]c2ccc(Br)cc12 4.04%, COc1ccc2nc(N3CCCC(O)C3)c(C#N)cc2c1 (stereo not drawn) 26.1%, O=C(CNC(=O)C1COc2ccccc2O1)N/N=C/c1cc(Br)c(O)c(Br)c1 (stereo not drawn) 10.8%, Cc1c(CN2CCCCC2)c(O)n(CCO)c(=O)c1C#N 18.2%, Cc1cccc(-c2nc(Nc3ccc(O)cc3)c3ccccc3n2)c1 3.74%, CN(C(=O)COC(=O)CNC(=O)C12CC3CC(CC(C3)C1)C2)c1ccccc1 -5.29%, CCOC(=O)C1CCCN(C(=O)COc2ccc(N(C)S(=O)(=O)c3ccc(C)cc3)cc2)C1 (stereo not drawn) -2.82%, Cc1ccc(Cc2cnc(NC(=O)/C(C#N)=C/c3ccc(-c4cccc([N+](=O)[O-])c4)o3)s2)cc1 -0.71%, Cn1c(Nc2ccccc2)cc(=O)n(C)c1=O -3.95%, O=C(COC(=O)c1ncc(Cl)c(Cl)c1Cl)NC1CCS(=O)(=O)C1 (stereo not drawn) -1.74%, O=C(CNC(=O)c1ccccc1F)c1ccc(Br)cc1 -5.03%, CCn1c(SCc2cc(=O)n3ccsc3n2)nc2ccccc21 8.95%, COc1ccc(C2/C=C\CN(S(=O)(=O)c3cccs3)CC(=O)N2Cc2ccc(F)cc2)cc1 (stereo not drawn) 3.81%, O=C(CCS(=O)(=O)c1ccc(Br)cc1)NCCc1ccc(Cl)cc1 -2.54%, CC(=O)NC(C)(C)C1CC=C(C)/C(=N\O)C1 (stereo not drawn) -0.57%, Cc1ccc(C(=O)NC(=S)Nc2ccccc2C)cc1 4.14%, O=C(NC(=S)Nc1ccc(S(=O)(=O)N2CCOCC2)cc1)c1ccccc1[N+](=O)[O-] 14.4%, N/C(=N\S(=O)(=O)c1cc(C(F)(F)F)cc(C(F)(F)F)c1)c1cccs1 5.69%, COc1ccc(OC)c2[nH]c(=O)c(CCNC(=O)C(=O)c3c[nH]c4ccccc34)cc12 7.82%, COc1ccccc1NC(=O)C[n+]1ccccc1 -1.7%, O=C(N/N=C\c1cc(Br)c(Br)o1)C1COc2ccccc2O1 (stereo not drawn) 10.5%, CCCC[C@@H]1CN=C(N)N1CCc1cc(C(F)(F)F)cc(C(F)(F)F)c1 10.6%, COc1ccc(NC(=O)c2cc(-c3ccc(C)o3)nc3ccccc23)cc1 22.5%, CC1=C(C(=O)OC(C)(C)C)C(c2ccc(Br)cc2)NC(=O)N1CCCC(=O)O (stereo not drawn) 2.27%, CCC(C)(C)NC(=O)c1cc([N+](=O)[O-])ccc1N1CCCCC1 -1.47%, O=C(NCCCCc1ccccc1)C1CC(c2ccc([N+](=O)[O-])cc2)=NO1 (stereo not drawn) 12.6%, CC(=O)N1CCN(C(=O)c2cc(-c3ccc(C)o3)nc3ccccc23)CC1 7.28%, O=C(OCc1cc(Cl)ccc1OC(F)F)c1cccnc1 -0.26%, CSc1ncccc1C(=O)OCc1ccc(Br)cc1 4.52%, O=C(NNS(=O)(=O)c1ccccc1)c1cnn(-c2ccc(Cl)cc2)c1C(F)(F)F 6.42%, COc1ccc(OC)c(NC(=O)CN(C)CCOc2ccc(Br)cc2)c1 -19.6%, Cc1cc(N2CCN(S(=O)(=O)c3ccc(C)c(C)c3)CC2)c2ccccc2n1 -2.07%, COc1ccccc1C(=O)N/C(=C/c1ccco1)C(=O)Nc1ccc(C(=O)O)cc1 12.1%, O=c1[nH]n2c(-c3ccccc3)nc(O)c2c2ccccc12 -5.68%, COC1=C(N2CCOCC2)C(=O)c2ccccc2C1=O 6.69%, COCCCNC(=O)CNC(=S)N(Cc1cc(OC)c(OC)c(OC)c1)C1CCCC1 -4.92%, CCc1cc(CNC(=O)CC2C(=O)NCCN2Cc2ccccc2C(F)(F)F)on1 (stereo not drawn) 17.3%, O=C(O)c1ccc(S(=O)(=O)N2CCOCC2)o1 -0.62%, Cc1cc(C)n2nc(C(=O)N(C)C(c3ccccc3)c3ccccc3)nc2n1 -7.96%, COc1cc(SC)ccc1C(=O)Nc1cc(C)ccn1 0.12%, Cc1ccc(C(O)P(=O)(OC(C)C)c2ccc(N(C)C)cc2)cc1 (stereo not drawn) -0.54%, COc1ccc(-c2cc(C(=O)N(C)Cc3ccccc3)c3ccccc3n2)cc1 -5.9%, O=C(CN1CCN(S(=O)(=O)c2ccc(Cl)s2)CC1)N1CCCCC1 5.82%, Cc1c(NC(=O)C(C)OC(=O)c2c3c(nc4ccccc24)CCC(C)C3)c(=O)n(-c2ccccc2)n1C (stereo not drawn) -4.73%, Cc1[nH]c2ccccc2c1C(=O)CN1CCCC(C)C1 (stereo not drawn) -7.18%, CC(OC(=O)c1ccccc1NCCO)C(=O)Nc1ccnn1C(C)C (stereo not drawn) 1.18%, CCOC(=O)c1ccccc1CN1C(=O)c2ccccc2S1(=O)=O 3.41%, Cn1cccc1/C=C1\SC(=O)N(CC(=O)Nc2ccc(F)cc2)C1=O -0.64%, COc1ccc(CC(=O)Nc2c3c(nn2-c2cccc(Cl)c2)CS(=O)C3)cc1 (stereo not drawn) -2.25%, CCN(CC(=O)NCC(=O)Nc1cccc(C)c1C)Cc1ccccc1 -6.88%, CNC(=O)c1cccc2nc3ccccc3nc12 2.56%

Reference: PubChem BioAssay AID2057 (The Scripps Research Institute Molecular Screening Center, 2009)
